# The campaign covered roughly 48,000 compounds. About 13,000 (27%) showed an effect of 50% or more. The list shows a part of the results.
# Test system: Wolbachia pipientis
# Experiment: Anti-Wolbachia Cell-Based Screen
# Format: functional
# Set-up: scale not given: in the data most compounds retested in dose-response had high values
# Settings: 5 µM
row,Structure (SMILES),Percent Effect
1,Cc1nc(NC(=O)CN2CCc3c(nc(C(C)C)n3C)C2)sc1C,-4.598%
2,CCN(C)c1ncnc2c1CCN(C(=O)NCc1cccnc1)CC2.O=C(O)C(F)(F)F,18.48%
3,COc1ccccc1C(=O)N(Cc1nc(C)cs1)CC1CCCO1 (configuration not stated),-4.042%
4,CC1(C)CNC(=O)c2nc(-c3ccccc3)[nH]c2C1,3.068%
5,Cn1c(SCC(=O)NC(C)(C#N)C2CC2)nc2ccccc21 (configuration not stated),-4.187%
6,CCn1nc2c(cc1=O)CN(Cc1nc(CCOC)no1)CC2,-7.437%
7,COc1ccc(Cl)cc1NCC(=O)N(Cc1cccnc1)C1CC1,0.4709%
8,O=C(NCc1cccc(C(F)(F)F)c1)C(c1cccnc1)N1CCCC1 (configuration not stated),-10.57%
9,CCC(=O)N1CSCC1C(=O)Nc1ccccc1-c1cccs1 (configuration not stated),-5.499%
10,COCC1CN(C(=O)Cc2ccccn2)Cc2ncnn2C1.O=C(O)C(F)(F)F (configuration not stated),-1.318%
11,CCN(CC)C(=O)N1CCN(C(=O)C2CCCc3[nH]ncc32)CC1 (configuration not stated),-7.717%
12,O=C(Nc1ccc(F)cc1)C1CCN(Cc2noc(C3CC3)n2)CC1,-24.67%
13,O=C(c1cc(-c2cccs2)nc2ccccc12)N1CCN(CCO)CC1,26.12%
14,CS(=O)(=O)c1ccccc1N[C@@H]1c2ccccc2C[C@@H]1O,-8.17%
15,O=C(C1=CCCC1)N1C[C@H](OCc2cccnc2)[C@H]2OCCC[C@H]21,-3.807%
16,COc1ccc(CN2C[C@@H](O)[C@](O)(CNC(=O)c3ccccn3)C2)cc1,112%
17,COc1ccc(OC)c(NC(=O)NCC(O)c2ccc(F)c(F)c2)c1 (configuration not stated),19.22%
18,O=C(NCc1cccnc1)[C@H]1C[C@@H]2CCN(c3ccncn3)C[C@H]2O1.O=C(O)C(F)(F)F.O=C(O)C(F)(F)F,98.22%
19,CCc1n[nH]c(C2CN(Cc3nnc(C4CC4)n3C)CCO2)n1 (configuration not stated),-1.784%
20,C[C@@H]1CN(CC(C)(C)N2CCCCC2)CC[C@@]1(O)C1CC1,22.77%
21,CC[C@H]1COCCN1C(=O)c1cnc(-c2ccccc2)nc1C,-84.76%
22,O=C(c1cnc(Nc2ccccc2)nc1)N1CCC(O)(CO)CC1,-9.694%
23,Cc1[nH]c2ccc(CNC(=O)c3ccc(CN4CCCC4)o3)cc2c1C,16.58%
24,O=C(CCCNC(=O)Nc1ccc(F)cc1F)Nc1cn[nH]c1,-17.8%

row,Structure (SMILES),Percent Effect
1,CC(C)NC(=O)c1cc2c([nH]c1=O)CC(c1cccs1)CC2=O (configuration not stated),-15.67%
2,CN(C)S(=O)(=O)N1CC[C@]2(C[C@H](OCc3ccncc3)CO2)C1.O=C(O)C(F)(F)F,20.75%
3,Cc1cc(-c2ccc(C(C)N3CCOCC3)cc2)cnc1N (configuration not stated),25.58%
4,Cn1nc(Cl)cc1C(=O)N1CCC(C(=O)c2nc3ccccc3s2)CC1,97.43%
5,Cl.Cl.OC(CN1CCN(Cc2ccccc2)CC1)C1CC1 (configuration not stated),1.667%
6,Cc1nc(-c2cc(C(=O)NC(C)(C(=O)O)C(C)C)co2)cs1 (configuration not stated),1.094%
7,Cc1csc(-c2cccc(NC(=O)N3CCOCC3)c2)n1,-7.869%
8,Cc1cnn(CCC(=O)N2CCCC(c3noc(C)n3)C2)c1 (configuration not stated),105%
9,Cc1cc(C)n(CC(=O)N2C[C@@H]3CC[C@H](C2)N(CC2CCC2)C3)c(=O)n1,9.507%
10,O=C(NC1CCN(C(=O)C2CCCCC2)C1)c1ccncc1Cl (configuration not stated),79.99%
11,COCCc1noc(CN(C)c2nc(C)cc(C)n2)n1,101%
12,CCCc1cc(CNC2CCN(c3cc(C(C)C)nc(C)n3)CC2)on1,93.6%
13,CN(Cc1ccccc1)C(=O)c1nc(S(C)(=O)=O)n2ccccc12,-0.6664%
14,Cc1c(C(=O)NS(=O)(=O)c2ccsc2)cnn1CC(C)C,9.8%
15,COc1ccc(Cl)cc1CC(=O)NS(=O)(=O)c1ccc(C(N)=O)cc1,102.7%
16,O=S(=O)(C1CC1)N1CC[C@]2(C[C@H](OCC3CCOCC3)CO2)C1,2.042%
17,O=C(CCc1ccsc1)N1CCC(Nc2cccnn2)CC1,87.13%
18,Cc1cnccc1N1CCN(C[C@]2(O)CCCN3CCCC[C@@H]32)CC1,-12.63%
19,O=C(O)Cn1nc(-c2ccccc2F)ccc1=O,139.2%
20,CS(=O)(=O)c1ccc2c(c1)N(C(=O)Cc1ccc(F)cc1)CCC2,9.452%
21,CCNc1cc2c(nn1)CCN(C(=O)Cc1noc3ccccc13)C2,2.376%
22,CCC(C)N(C)C(=O)Nc1ccc(N2CCSCC2)cc1C (configuration not stated),-11.87%
23,CCC(CCN)n1ccc(C(F)(F)F)n1 (configuration not stated),101%

# Source: ChEMBL document CHEMBL3988442, “University of Dundee, Small-Polar-MMV Screening Library” (2021)
